Where “and” joins values, the source holds several entries; their conditions need not be identical. Identical values can stand only once. The panel holds about 83,000 compounds, 20% with a hit somewhere; the sample as a whole holds those more often.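 A percent growth of 40 corresponds to 60% growth inhibition; 0 means no net growth; -100 means all cells died. Active threshold: below 10.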 Calls of active or inactive are those of the source.
How the values were obtained:
Experiment in all cases: NCI-60 one-dose screen, 48 h (100 = growth as untreated, 0 = no growth, -100 = all killed)
Conditions in all cases: 10 µM unless noted
T-47D breast = test system: T-47D breast
BT-549 breast = test system: BT-549 breast
MDA-MB-435 melanoma = test system: MDA-MB-435 melanoma
SW-620 colon = test system: SW-620 colon
MCF7 breast = test system: MCF7 breast
HCT-116 colon = test system: HCT-116 colon
HCC-2998 colon = test system: HCC-2998 colon
KM12 colon = test system: KM12 colon

SMILES | growth (T-47D breast) | growth (BT-549 breast) | growth (MDA-MB-435 melanoma) | growth (SW-620 colon) | growth (MCF7 breast) | growth (HCT-116 colon) | growth (HCC-2998 colon) | growth (KM12 colon)
Nc1cc(-c2cccc(OC(F)(F)F)c2)nc2ccc(N3CCCC3)cc12 | 99.2% (inactive) and 100% (inactive) and 87.9% (inactive) | 16.2% (inactive) and 26.9% (inactive) and 3.22% (active) | -9.34% (active) and -21.4% (active) and -35.8% (active) | 26.8% (inactive) and 32% (inactive) and 21.7% (inactive) | 15.4% (inactive) and 14.9% (inactive) and 15.8% (inactive) | 2.86% (active) and 5.92% (active) and 2.47% (active) | -31.7% (active) and 2.5% (active) and -33.8% (active) | 10.1% (inactive) and 14.3% (inactive) and 3.24% (active)
Oc1c(Cl)cc(Cl)cc1Sc1cc(Cl)cc(Cl)c1O | 77.4% (inactive) and 52.2% (inactive) and 80.7% (inactive) | 32.1% (inactive) and 77% (inactive) | 51% (inactive) and 26.6% (inactive) and 92.5% (inactive) | 15.7% (inactive) and 26.6% (inactive) and 83% (inactive) | 73.1% (inactive) and 5.37% (active) and 69.8% (inactive) | 18.7% (inactive) and 11.8% (inactive) and 76.7% (inactive) | 50% (inactive) and 23.1% (inactive) and 86% (inactive) | 46.7% (inactive) and 21% (inactive) and 80.2% (inactive)
OCCN1CCN(CCCN2c3ccccc3Sc3ccc(Cl)cc32)CC1 | 66% (inactive) and 84.1% (inactive) | 59.1% (inactive) and 74.7% (inactive) | -11.6% (active) and 26.5% (inactive) | 80.6% (inactive) and 83.8% (inactive) | 77.2% (inactive) | 35.1% (inactive) and 66.7% (inactive) | 15.2% (inactive) and 70.6% (inactive) | 71.4% (inactive) and 80.5% (inactive)
CCC(C)C1(C2CCCC2)NC(=O)NC1=O (centres undefined) | 97.1% (inactive) and 98.3% (inactive) | 107% (inactive) | 121% (inactive) and 102% (inactive) | 112% (inactive) and 98.9% (inactive) | 99.3% (inactive) and 97.3% (inactive) | 100% (inactive) and 112% (inactive) | 103% (inactive) and 102% (inactive) | 106% (inactive) and 111% (inactive)
Cc1cccc(/C=C\C(=O)c2ccc(Cl)cc2)c1 | 93.8% (inactive) and 91.9% (inactive) | 82.9% (inactive) | 95.6% (inactive) and 84.4% (inactive) | 89.3% (inactive) and 69% (inactive) | 51.5% (inactive) and 73.7% (inactive) | 52.5% (inactive) and 62.3% (inactive) | – | 96.3% (inactive) and 95.1% (inactive)
CCCCCN(CCCCC)CC(O)c1cc2c(c3ccccc13)CCCC2 (centres undefined) | 51.1% (inactive) and 54.1% (inactive) | – | 83.4% (inactive) and 69.8% (inactive) | 28.9% (inactive) and 30.4% (inactive) | 44.8% (inactive) and 23.5% (inactive) | 20.2% (inactive) and 17.9% (inactive) | 13.1% (inactive) | 50.5% (inactive) and 35.3% (inactive)
CCNC(=O)Nc1ccc(-c2nc3c(c(N4CCOC[C@@H]4C)n2)CCN(C2COC2)C3)cc1 | -12.4% (active) and -25.3% (active) | – | 32.9% (inactive) and 0.798% (active) | 62.2% (inactive) and 14% (inactive) | 15.6% (inactive) and 11.8% (inactive) | 58.9% (inactive) and 28.5% (inactive) | – | 47.5% (inactive) and 17.1% (inactive)
C1CCCCNCCC1 | 101% (inactive) | 114% (inactive) | 94.6% (inactive) | – | 101% (inactive) | 107% (inactive) | 112% (inactive) | 115% (inactive)
Cc1ccc(NCSc2ccc(Cl)cc2)cc1 | 74.3% (inactive) and 62.4% (inactive) | 44.9% (inactive) and 66% (inactive) | 63.8% (inactive) and 65.7% (inactive) | – | 86.9% (inactive) and 80.7% (inactive) | 85% (inactive) and 91% (inactive) | 92.4% (inactive) and 94.9% (inactive) | 61.4% (inactive) and 66.5% (inactive)
O=C(N/N=C/c1ccccc1)N/N=C/c1ccccc1 | 114% (inactive) and 106% (inactive) | – | 104% (inactive) and 98.6% (inactive) | 106% (inactive) and 96% (inactive) | 99.1% (inactive) and 102% (inactive) | 107% (inactive) | 101% (inactive) and 96.3% (inactive) | 99.8% (inactive) and 102% (inactive)
Cc1cc(O)c(C(C)C)cc1S(=O)(=O)O (tested in a mixture with another compound) | 89.2% (inactive) and 58.9% (inactive) and 96.5% (inactive) | 96.8% (inactive) and -9.88% (active) and 113% (inactive) | 104% (inactive) and -12.6% (active) and 112% (inactive) | – | 89.5% (inactive) and 4.62% (active) and 81.2% (inactive) | 85.9% (inactive) and 6.36% (active) and 104% (inactive) | 91.7% (inactive) and -59% (active) and 112% (inactive) | 116% (inactive) and 13.2% (inactive) and 113% (inactive)
O[C@H](c1cc(C(F)(F)F)nc2c(C(F)(F)F)cccc12)[C@@H]1CCCCN1 | 43.6% (inactive) and 64% (inactive) | 65.1% (inactive) and 74.8% (inactive) | 64.2% (inactive) and 69% (inactive) | – | 21.3% (inactive) and 13.3% (inactive) | 44.1% (inactive) and 45.2% (inactive) | – | 50.7% (inactive) and 43.8% (inactive)
CC(/C=N/N1C(=O)c2ccccc2C1=O)c1ccccc1 (centres undefined) | 98.7% (inactive) | – | 91.6% (inactive) | 106% (inactive) | 97.5% (inactive) | 108% (inactive) | 106% (inactive) | 113% (inactive)
Cc1cc(O)c2c(c1)C(=O)c1cc(O)cc(O)c1C2=O | 65% (inactive) and 73.4% (inactive) | 84.5% (inactive) and 88.1% (inactive) | 76.8% (inactive) and 83.6% (inactive) | – | 98.4% (inactive) and 95.1% (inactive) | 92.9% (inactive) and 97.5% (inactive) | 95% (inactive) and 108% (inactive) | 98.1% (inactive) and 91.9% (inactive)
COc1cc(C(=O)c2ccc3c(c2)OCO3)cc(OC)c1OC | 34.4% (inactive) and 32.8% (inactive) | – | -19.5% (active) and -21.3% (active) | 16.1% (inactive) and 9.92% (active) | 23.2% (inactive) and 14.8% (inactive) | 27.2% (inactive) and 24.5% (inactive) | 60.1% (inactive) and 54.8% (inactive) | 24.7% (inactive) and 27.3% (inactive)
Cc1nn(-c2ccccc2)nc1C(=O)Nc1ccccc1C(=O)NCC1CC1 | 76.8% (inactive) and 28.7% (inactive) | – | 102% (inactive) and 85.9% (inactive) | 104% (inactive) and 68.7% (inactive) | 81.1% (inactive) and 56.5% (inactive) | 63.9% (inactive) and -13.4% (active) | – | 117% (inactive) and 93.9% (inactive)
COC(=O)/C=C/c1cc(O)c2c(c1)C(C(=O)OC)C(c1ccc(O)c(O)c1)O2 (centres undefined) | 84.7% (inactive) and 84.1% (inactive) | -2.3% (active) and -1.89% (active) | -37.6% (active) and -26% (active) | – | 15.1% (inactive) and 13.7% (inactive) | 8.03% (active) and 7.89% (active) | 27.8% (inactive) and 29.9% (inactive) | 11.9% (inactive) and 11.7% (inactive)
Cc1nnc(NC/C=C/c2ccccc2)s1 | 91.6% (inactive) and 101% (inactive) | – | 110% (inactive) and 108% (inactive) | 113% (inactive) and 105% (inactive) | 98.8% (inactive) and 96.2% (inactive) | 105% (inactive) and 100% (inactive) | 127% (inactive) and 102% (inactive) | 94.4% (inactive)
CC1(c2ccc3ccccc3c2)CCC(=O)O1 (centres undefined) | 103% (inactive) | 104% (inactive) | 106% (inactive) | – | 106% (inactive) | 111% (inactive) | 109% (inactive) | 106% (inactive)
